Data: the supplement of paper PMC10849652
Targets with a hit are over-represented here; the source holds about 8,800 in all. About 0.5% of all pairs of compound and target were hits.

How the values were obtained:
Experiment in all cases: log2 fold change, soluble protein after heating vs DMSO (PISA); higher = thermal stabilisation; K562 lysate, 10 uM; active = over 0.2 and 3.5 SD of the protein, either way, in both replicates (recomputed)
ibrutinib = compound: C=CC(=O)N1CCC[C@@H](n2nc(-c3ccc(Oc4ccccc4)cc3)c3c(N)ncnc32)C1 [ibrutinib]
Summary of the method: (§1)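 Log-two fold change in thermal stability relative to solvent controls is reported from duplicates. For each sample, crude K562 extract from dounce-homogenised pellets in PBS pH 7.4 with 1 mM MgCl2, at 1 mg/mL protein, was treated with 10 μM compound for 30 min. Aliquots heated for 3 min across 48°C-58°C were pooled, brought to 0.5% NP-40 at 4°C and cleared at 21,000xg for 90 min. The supernatant was quantified by TMTpro 16plex LC-MS/MS with channel sums equalised.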

[1] = compound: CC(=O)c1cnc2ccc(-c3cc(Cl)c(O)c(Cl)c3)nc2c1N[C@H]1CC[C@H](CN(C)C)CC1
Summary of the method: as §1

ralimetinib = compound: CC(C)(C)Cn1c(N)nc2ccc(-c3[nH]c(C(C)(C)C)nc3-c3ccc(F)cc3)nc21 [ralimetinib]
Summary of the method: as §1

[2] = compound: CC(C)(O)CC(=O)NCCn1ccc2ncnc(Nc3ccc(Oc4cccc(C(F)(F)F)c4)c(Cl)c3)c21
Summary of the method: as §1

[3] = compound: CC(C)C1=C2N=C(C=C(N2N=C1)NCC3=CC=CC=C3)NCCCCCCN
Summary of the method: as §1

[4] = compound: CC1=C(C(CC(=O)N1)C2=CC=C(C=C2)C(F)(F)F)C(=O)NC3=C(C=C4C(=C3)C=NN4)F
Summary of the method: as §1

[5] = compound: CC1=C(C=C(C=C1)NC(=O)C2=CC(=CC=C2)C(C)(C)C#N)NC3=CC4=C(C=C3)N=CN(C4=O)C
Summary of the method: as §1

[6] = compound: CC1=C(C=C(C=C1)NC(=O)C2=CC(=CC=C2)N(C)C)NC(=O)C3=CC=C(C=C3)O
Summary of the method: as §1

[7] = compound: CC1=CC=C(C=C1)SC2=C3C=C(SC3=CN=C2)C(=O)N
Summary of the method: as §1

[8] = compound: CC1=C(C2=C(C=C1)C(=O)C3=CC=CC=C3N2CCCN)C
Summary of the method: as §1

Measured: log2 fold change

PRKD3 (UniProt O94806)
inactive: ibrutinib -0.112 | [1] 0.054 | ralimetinib -0.164 | [2] -0.052 | [3] 0.03 | [4] 0.039 | [5] -0.068 | [6] -0.022 | [7] -0.077

PHKG2 (UniProt P15735)
Sequence of UniProt P15735 (P15735 whole entry, looked up): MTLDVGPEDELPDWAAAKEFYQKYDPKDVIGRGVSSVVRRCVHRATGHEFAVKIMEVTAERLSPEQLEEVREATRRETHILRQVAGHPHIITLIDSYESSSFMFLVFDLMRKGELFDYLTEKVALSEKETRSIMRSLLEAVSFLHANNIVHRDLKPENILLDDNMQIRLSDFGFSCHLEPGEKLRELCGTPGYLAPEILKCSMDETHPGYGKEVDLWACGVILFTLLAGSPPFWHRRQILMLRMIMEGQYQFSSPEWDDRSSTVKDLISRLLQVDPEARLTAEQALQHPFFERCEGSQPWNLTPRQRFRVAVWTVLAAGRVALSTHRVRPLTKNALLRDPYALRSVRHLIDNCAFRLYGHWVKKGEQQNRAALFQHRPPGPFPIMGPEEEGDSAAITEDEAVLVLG
inactive: ibrutinib -0.099 | [1] 0.168 | ralimetinib 0.003 | [2] -0.011 | [3] 0.03 | [4] -0.029 | [8] -0.018 | [5] -0.018 | [6] -0.004 | [7] -0.027

QKI (UniProt Q96PU8)
Sequence of UniProt Q96PU8 (Q96PU8 whole entry, looked up): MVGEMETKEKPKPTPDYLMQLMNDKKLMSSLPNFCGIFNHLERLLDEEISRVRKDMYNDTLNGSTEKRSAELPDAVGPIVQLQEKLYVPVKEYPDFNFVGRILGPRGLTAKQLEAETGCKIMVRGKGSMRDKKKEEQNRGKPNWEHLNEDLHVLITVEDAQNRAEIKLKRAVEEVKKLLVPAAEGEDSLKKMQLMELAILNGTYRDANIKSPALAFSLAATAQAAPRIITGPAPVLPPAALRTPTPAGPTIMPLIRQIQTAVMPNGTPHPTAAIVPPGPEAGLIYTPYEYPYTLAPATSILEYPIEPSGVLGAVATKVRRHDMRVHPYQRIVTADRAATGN
inactive: ibrutinib -0.022 | [1] -0.012 | ralimetinib -0.023 | [2] -0.027 | [3] 0.029 | [4] 0.065 | [8] 0.069 | [5] -0.094 | [6] 0.009 | [7] -0.023

PRAME (UniProt P78395)
inactive: ibrutinib 0.009 | [1] 0.029 | ralimetinib 0.003 | [2] 0.005 | [3] 0.011 | [4] 0.015 | [8] 0.003 | [5] 0.006 | [6] 0.008 | [7] 0.002

PTGES2 (UniProt Q9H7Z7)
Sequence of UniProt Q9H7Z7 (Q9H7Z7 whole entry, looked up): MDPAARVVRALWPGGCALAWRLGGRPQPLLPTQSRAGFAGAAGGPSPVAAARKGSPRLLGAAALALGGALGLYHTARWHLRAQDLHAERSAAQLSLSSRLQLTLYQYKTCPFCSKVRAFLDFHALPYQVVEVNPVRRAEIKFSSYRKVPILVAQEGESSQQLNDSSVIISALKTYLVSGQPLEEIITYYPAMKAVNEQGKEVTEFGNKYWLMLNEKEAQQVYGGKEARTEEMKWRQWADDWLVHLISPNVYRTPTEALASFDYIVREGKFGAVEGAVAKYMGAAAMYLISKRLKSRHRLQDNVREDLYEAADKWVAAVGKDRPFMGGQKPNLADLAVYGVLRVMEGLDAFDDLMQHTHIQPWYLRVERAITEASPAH
inactive: ibrutinib -0.035 | [1] -0.092 | ralimetinib -0.004 | [2] 0.167 | [3] 0.132 | [4] -0.029 | [8] -0.002 | [5] 0.001 | [6] -0.082 | [7] 0.036

PTGS1 isoform 6 (UniProt P23219)
Sequence of UniProt P23219 (P23219 whole entry, looked up): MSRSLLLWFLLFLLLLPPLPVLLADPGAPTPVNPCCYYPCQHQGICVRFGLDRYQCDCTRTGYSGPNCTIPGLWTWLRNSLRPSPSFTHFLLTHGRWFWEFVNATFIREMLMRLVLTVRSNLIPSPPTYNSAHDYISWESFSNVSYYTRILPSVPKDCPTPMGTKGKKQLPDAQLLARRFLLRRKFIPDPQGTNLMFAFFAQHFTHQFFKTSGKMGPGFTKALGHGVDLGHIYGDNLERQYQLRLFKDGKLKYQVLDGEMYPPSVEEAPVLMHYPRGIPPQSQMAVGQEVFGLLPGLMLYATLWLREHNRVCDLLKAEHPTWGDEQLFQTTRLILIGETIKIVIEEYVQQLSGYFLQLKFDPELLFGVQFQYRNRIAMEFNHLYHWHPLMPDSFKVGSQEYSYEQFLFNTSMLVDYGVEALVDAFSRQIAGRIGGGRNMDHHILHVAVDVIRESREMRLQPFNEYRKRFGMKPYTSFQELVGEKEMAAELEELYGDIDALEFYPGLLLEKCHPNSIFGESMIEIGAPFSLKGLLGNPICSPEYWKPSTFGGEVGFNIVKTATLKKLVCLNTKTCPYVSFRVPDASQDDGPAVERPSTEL
inactive: ibrutinib 0.109 | [1] 0.022 | ralimetinib -0.001 | [2] -0.075 | [3] -0.043 | [4] 0.023 | [8] -0.039 | [5] 0.023 | [6] -0.011 | [7] -0.026

PRMT5 (UniProt O14744)
inactive: ibrutinib 0.004 | [1] -0.002 | ralimetinib -0.015 | [2] 0.004 | [3] -0.004 | [4] -0.015 | [8] -0.008 | [5] 0.001 | [6] -0.01 | [7] 0.022

PCBP2 isoform 8 (UniProt Q15366)
Sequence of UniProt Q15366 (Q15366 whole entry, looked up): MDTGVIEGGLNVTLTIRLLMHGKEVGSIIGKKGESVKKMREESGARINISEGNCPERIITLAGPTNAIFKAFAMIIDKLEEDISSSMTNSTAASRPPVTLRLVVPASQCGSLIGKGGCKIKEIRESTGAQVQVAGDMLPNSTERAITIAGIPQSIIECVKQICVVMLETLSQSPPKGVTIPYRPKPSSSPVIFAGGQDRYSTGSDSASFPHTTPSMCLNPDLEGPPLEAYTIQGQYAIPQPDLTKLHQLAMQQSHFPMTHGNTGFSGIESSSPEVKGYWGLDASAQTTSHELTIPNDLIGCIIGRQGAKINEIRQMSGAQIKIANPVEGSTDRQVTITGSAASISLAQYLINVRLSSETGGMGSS
inactive: ibrutinib 0.15 | [1] 0.003 | ralimetinib -0.003 | [2] -0.041 | [3] -0.005 | [4] -0.011 | [8] -0.007 | [5] 0.071 | [6] -0.05 | [7] -0.043

PNPLA4 (UniProt P41247)
inactive: ralimetinib 0.14 | [2] -0.099 | [8] -0.116 | [5] -0.052 | [6] 0.046

PMS1 (UniProt P54277)
Sequence of UniProt P54277 (P54277 whole entry, looked up): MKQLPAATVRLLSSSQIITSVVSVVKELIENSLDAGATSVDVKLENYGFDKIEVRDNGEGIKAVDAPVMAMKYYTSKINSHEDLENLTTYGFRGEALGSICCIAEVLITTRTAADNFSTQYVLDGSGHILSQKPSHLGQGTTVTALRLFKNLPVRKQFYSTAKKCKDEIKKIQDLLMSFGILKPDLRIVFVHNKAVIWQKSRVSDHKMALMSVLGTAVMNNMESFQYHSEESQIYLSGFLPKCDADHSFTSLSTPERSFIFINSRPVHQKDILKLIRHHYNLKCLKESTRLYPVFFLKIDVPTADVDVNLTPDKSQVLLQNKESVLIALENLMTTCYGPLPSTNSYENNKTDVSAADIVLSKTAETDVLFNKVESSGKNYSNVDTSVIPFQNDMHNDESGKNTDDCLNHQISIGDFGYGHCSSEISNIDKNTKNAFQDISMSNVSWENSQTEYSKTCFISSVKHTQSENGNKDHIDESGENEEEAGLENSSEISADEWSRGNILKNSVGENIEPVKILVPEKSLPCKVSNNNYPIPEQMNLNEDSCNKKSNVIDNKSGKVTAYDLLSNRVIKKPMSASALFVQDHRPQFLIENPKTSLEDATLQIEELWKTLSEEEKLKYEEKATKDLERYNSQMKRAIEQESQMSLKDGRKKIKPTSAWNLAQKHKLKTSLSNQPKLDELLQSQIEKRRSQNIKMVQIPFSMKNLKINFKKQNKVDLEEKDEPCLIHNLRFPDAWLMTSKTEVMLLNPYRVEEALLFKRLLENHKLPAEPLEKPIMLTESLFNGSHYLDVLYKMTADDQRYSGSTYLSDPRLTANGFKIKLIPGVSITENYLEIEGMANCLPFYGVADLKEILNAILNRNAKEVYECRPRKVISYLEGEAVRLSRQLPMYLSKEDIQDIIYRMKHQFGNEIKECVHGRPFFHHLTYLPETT
inactive: ibrutinib 0 | ralimetinib -0.015 | [2] -0.021 | [3] 0.025 | [4] -0.052 | [8] 0.022 | [5] -0.02 | [6] 0.009

PIK3CG (UniProt P48736)
Sequence of UniProt P48736 (P48736 whole entry, looked up): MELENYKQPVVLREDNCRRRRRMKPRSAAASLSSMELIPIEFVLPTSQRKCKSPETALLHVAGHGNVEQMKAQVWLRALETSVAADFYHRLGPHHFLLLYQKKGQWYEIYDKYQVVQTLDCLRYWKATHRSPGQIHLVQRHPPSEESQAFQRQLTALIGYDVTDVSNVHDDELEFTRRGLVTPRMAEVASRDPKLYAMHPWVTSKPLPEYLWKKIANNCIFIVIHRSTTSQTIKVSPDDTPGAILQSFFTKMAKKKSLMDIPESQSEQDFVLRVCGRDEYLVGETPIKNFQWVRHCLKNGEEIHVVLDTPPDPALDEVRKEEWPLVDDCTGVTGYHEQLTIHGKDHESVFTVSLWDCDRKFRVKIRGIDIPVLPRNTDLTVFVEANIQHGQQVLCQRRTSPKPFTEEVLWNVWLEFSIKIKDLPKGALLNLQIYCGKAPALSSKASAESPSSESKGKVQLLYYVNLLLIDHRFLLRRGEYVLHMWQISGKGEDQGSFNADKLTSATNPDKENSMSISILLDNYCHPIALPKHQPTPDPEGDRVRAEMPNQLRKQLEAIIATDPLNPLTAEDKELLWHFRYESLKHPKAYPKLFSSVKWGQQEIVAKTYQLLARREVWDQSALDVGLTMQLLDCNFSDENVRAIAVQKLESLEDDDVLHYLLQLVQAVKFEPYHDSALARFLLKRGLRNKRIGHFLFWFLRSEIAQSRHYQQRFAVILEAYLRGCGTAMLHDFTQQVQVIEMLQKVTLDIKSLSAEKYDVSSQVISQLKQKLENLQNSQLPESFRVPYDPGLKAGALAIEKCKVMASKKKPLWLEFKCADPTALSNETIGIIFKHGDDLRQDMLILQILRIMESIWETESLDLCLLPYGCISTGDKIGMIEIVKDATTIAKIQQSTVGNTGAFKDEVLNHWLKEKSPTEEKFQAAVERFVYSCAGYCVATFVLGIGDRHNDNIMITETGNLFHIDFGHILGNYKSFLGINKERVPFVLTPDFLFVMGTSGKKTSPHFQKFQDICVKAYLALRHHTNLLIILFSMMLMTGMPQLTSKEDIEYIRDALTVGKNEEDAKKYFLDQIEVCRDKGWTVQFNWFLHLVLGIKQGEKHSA
inactive: ibrutinib -0.017 | ralimetinib 0.02 | [2] -0.047 | [3] -0.027 | [4] -0.054 | [8] -0.071 | [5] -0.025 | [6] 0.01

PREP (UniProt H0Y5Y0)
inactive: [1] -0.051 | [7] 0.029

PHC1 (UniProt P78364)
inactive: ibrutinib 0.027 | [4] 0.044 | [8] -0.117
active: [5] 0.443

PRG4 (UniProt Q92954)
inactive: ibrutinib 0.267 | [1] -0.002 | ralimetinib 0.037 | [2] -0.109 | [4] -0.091 | [8] -0.029 | [5] -0.027 | [6] 0.035 | [7] 0.034

PDE4DIP (UniProt E9PS60)
inactive: [3] 0.037 | [4] -0.113 | [8] 0.076 | [5] 0.234

PIAS2 (UniProt O75928)
Sequence of UniProt O75928 (O75928 whole entry, looked up): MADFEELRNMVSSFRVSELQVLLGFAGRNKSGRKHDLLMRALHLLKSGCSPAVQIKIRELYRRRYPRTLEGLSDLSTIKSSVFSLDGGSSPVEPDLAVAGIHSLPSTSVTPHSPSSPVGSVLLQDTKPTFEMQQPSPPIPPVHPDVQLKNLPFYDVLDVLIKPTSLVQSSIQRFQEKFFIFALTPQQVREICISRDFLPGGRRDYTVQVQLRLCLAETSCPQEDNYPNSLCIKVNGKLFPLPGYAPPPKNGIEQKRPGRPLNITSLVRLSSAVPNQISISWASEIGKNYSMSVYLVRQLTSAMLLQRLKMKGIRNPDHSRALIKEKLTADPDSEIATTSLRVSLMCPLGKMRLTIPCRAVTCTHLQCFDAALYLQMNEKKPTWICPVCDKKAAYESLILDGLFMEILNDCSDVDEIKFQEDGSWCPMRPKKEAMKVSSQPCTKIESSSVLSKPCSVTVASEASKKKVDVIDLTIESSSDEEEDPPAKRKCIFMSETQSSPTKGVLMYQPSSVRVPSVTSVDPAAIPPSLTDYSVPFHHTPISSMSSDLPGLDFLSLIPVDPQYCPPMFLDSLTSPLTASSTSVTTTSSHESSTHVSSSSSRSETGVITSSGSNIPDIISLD
inactive: ralimetinib 0.019 | [2] 0.006 | [3] -0.017 | [4] 0.039 | [8] 0.052 | [5] -0.001 | [6] -0.002

PICALM (UniProt H0YCY1)
inactive: [3] -0.155

PRRG1 (UniProt O14668)
inactive: ralimetinib 0.081 | [2] 0.072 | [6] -0.033

PPP1R14C (UniProt Q8TAE6)
Sequence of UniProt Q8TAE6 (Q8TAE6 whole entry, looked up): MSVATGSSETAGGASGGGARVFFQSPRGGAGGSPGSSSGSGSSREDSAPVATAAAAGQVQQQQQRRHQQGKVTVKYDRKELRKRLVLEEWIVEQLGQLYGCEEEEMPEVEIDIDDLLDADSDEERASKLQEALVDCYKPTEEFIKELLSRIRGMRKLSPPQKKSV
inactive: ibrutinib 0.067 | [1] 0.007 | ralimetinib 0.057 | [2] 0.042 | [4] -0.028 | [8] -0.097 | [6] -0.123 | [7] 0.068

PCLAF (UniProt Q15004)
inactive: ibrutinib 0.025 | ralimetinib 0.035 | [2] -0.014 | [3] -0.011 | [4] 0.003 | [8] -0.041 | [5] 0.034 | [6] -0.005
